MRP1 act – MRP-1 activation; H69AR cells + doxorubicin, viability rescue, CellTiter-Glo; viability increase, % at 10 µM; 140,000 compounds, 0.61% hits;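 active = viability gain under doxorubicin at or above a set limit, the compound median plus 3 SD, cut at about 4.7% in these data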;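 note: MRP-1 overexpressing cells given doxorubicin 25 µM after compound pretreatment; 18-22 h compound pretreatment then 72 h with doxorubicin before readout; 0% = doxorubicin-only wells and 100% = vehicle-treated cells without doxorubicin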
MRP reversal – MRP-mediated drug resistance reversal; H69AR cells + 2 uM doxorubicin, CellTiter-Glo, 72 h; differential viability (reversal), % at 10 µM; 85,000 compounds, 0.04% hits;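 active = viability drop by adding the cancer drug above about 55%, with treated viability meeting a 40% cutoff, limit read from the data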;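 note: viability without doxorubicin minus viability with 2 µM doxorubicin for each compound; larger differential means the compound sensitizes cells more to doxorubicin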
Phagocyt inh – inhibitors of macrophage phagocytosis. J774A.1 macrophage IgG-bead phagocytosis, imaging. inhibition, % at 5 µM. 110,000 compounds, 0.07% hits. AID 1029;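 active = inhibition above the mean of the plate negative controls plus 5 SD, cut at about 13% in these data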;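 note: phagocytic index as fraction of beads internalized from green versus red external bead signal; plate controls were DMSO negative control for no effect and cytochalasin-D positive control for full effect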
The depositor's hits bear a star; . = no result given. Most compounds without a hit are left out; they make up all but 0.69% or so of the library.

SMILES	MRP1 act	MRP reversal	Phagocyt inh
Cn1cc(C(=O)Cc2ccccc2)c2ccccc21	-0.1	.	-6.9
CCn1c(=O)cc(SCC(=O)N2CCC3(CC2)OCCO3)c2ccccc21	-0.5	12.5	-1.8
Cc1ccc(/C=C2/C(=O)NC(=O)N(CC3CCCO3)C2=O)s1 (stereo unspecified)	-2.5	.	-2.6
C1CNC2NCCNC2N1 (stereo unspecified)	1.2	4.3	-0.9
CCN(CC)CCCN=Cc1c(O)n(Cc2ccc(F)cc2)c(=O)[nH]c1=O	-0.7	41.3	-0.7
CN(C(=O)Oc1ccc(C(=O)c2ccc(Cl)cc2)cc1)c1ccccc1	-1.2	.	.
Cc1ccc2nc3c(cc2c1)CC1(C(=O)N(C)C(=O)N(C)C1=O)C1CCCCN31 (stereo unspecified)	5.8*	-15.7	1.1
CN(C)C(=O)Oc1ccc(OC(=O)c2ccccc2)cc1	8.2*	-26.9	-0.5
O=c1[nH]c2ccccc2n1C1CCN(CCCC(c2ccc(F)cc2)c2ccc(F)cc2)CC1	-3.9	-0.2	.
CCN(CC)CCN=Cc1c(O)n(Cc2ccccc2)c(=O)[nH]c1=O	1.2	1.6	103.8*
Cc1ccc2nc3c(cc2c1)CC1(C(=O)N(C)C(=O)N(C)C1=O)C1COCCN31 (stereo unspecified)	-2.0	3.0	-0.6
CCCCn1c(O)c(/C=C/C=Nc2ccccc2)c(=O)[nH]c1=O	0.4	.	-5.3
O=C(Nc1ccc(F)cc1)c1c(O)c2c(n(Cc3ccccc3)c1=O)CCCC2	9.0*	.	-1.0
O=C(COc1ccc(Br)cc1)N1CCN(C2CCCC2)CC1	7.6*	12.5	-1.0
O=C1CC(N2CCC(n3c(=O)[nH]c4ccccc43)CC2)C(=O)N1c1ccc(F)cc1 (stereo unspecified)	6.2*	2.6	0.8
O=C(COc1ccc(Br)cc1)N1CCN(Cc2c[nH]c3ccccc23)CC1	-1.6	-19.5	0.2
CCCC(C)C(=O)NC1CCSC1=O (stereo unspecified)	-0.1	-18.3	-0.2
O=C(Nc1cccnc1)c1c(O)c2c(n(Cc3ccccc3)c1=O)CCCC2	2.5	-4.8	-0.8

Screening results from PubChem.
